In PubChem BioAssay (NCI):
The panel holds about 83,000 compounds, 20% with a hit somewhere; the sample as a whole holds those more often.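 In brief: 96-well plates, 48 h treatment, single concentration, percent growth endpoint.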 Values without a mark were called inactive. Active and inactive are the calls of the source. The calls were made as follows: active = growth percent below 10; inactive = the rest.

Key:
Test in all cases: NCI-60 one-dose screen, 48 h (100 = growth as untreated, 0 = no growth, -100 = all killed)
Conditions in all cases: 10 µM unless noted
SR leukemia = system: SR leukemia
RPMI-8226 leukemia = system: RPMI-8226 leukemia
OVCAR-8 ovarian = system: OVCAR-8 ovarian
OVCAR-5 ovarian = system: OVCAR-5 ovarian
OVCAR-4 ovarian = system: OVCAR-4 ovarian
SK-OV-3 ovarian = system: SK-OV-3 ovarian
IGROV1 ovarian = system: IGROV1 ovarian
OVCAR-3 ovarian = system: OVCAR-3 ovarian
HS 578T breast = system: HS 578T breast
NCI/ADR-RES ovarian = system: NCI/ADR-RES ovarian

SMILES | growth (SR leukemia) | growth (RPMI-8226 leukemia) | growth (OVCAR-8 ovarian) | growth (OVCAR-5 ovarian) | growth (OVCAR-4 ovarian) | growth (SK-OV-3 ovarian) | growth (IGROV1 ovarian) | growth (OVCAR-3 ovarian) | growth (HS 578T breast) | growth (NCI/ADR-RES ovarian)
c1ccc2c(NCCCN3CCN(CCCNc4c5ccccc5nc5ccccc45)CC3)c3ccccc3nc2c1 | -3.4% [100 µM] (active) | -9.92% [100 µM] (active) | -37.8% [100 µM] (active) | -31.3% [100 µM] (active) | -48.8% [100 µM] (active) | -28.4% [100 µM] (active) | -31.6% [100 µM] (active) | -34.4% [100 µM] (active) | -19.1% [100 µM] (active) | 35.7% [100 µM]
COc1ccc2c(Cl)cc(NC(=O)Nc3c(C)cccc3C)nc2c1 | 63.4% | 73% | 61.3% | 83% | -14.7% (active) | -6.49% (active) | 52.3% | 78.2% | 57.2% | 78.2%
COc1ccc(Nc2cc(Cl)ccc2C(=O)O)cn1 | 109% | 90.6% | 103% | 107% | 103% | 97.3% | 115% | 94.5% | 95.8% | 109%
C/C(O)=C(/C=N\C(=S)Nc1ccc(S(=O)(=O)Nc2nccs2)cc1)C(=O)Nc1ccccc1C | 79.1% | 86.3% | 87.7% | 103% | 98.7% | 100% | 106% | 97% | 84.1% | 105%
CC(=O)[C@@]1(O)CC[C@H]2[C@@H]3CC[C@@H]4CC(=O)CC[C@]4(C)[C@H]3[C@@H](O)C[C@@]21C | 87.9% | 97.9% | 101% | 91.7% | 111% | 82.7% | 103% | 109% | 101% | 103%
Oc1ccc(N=Cc2ccc(OCc3ccccc3)cc2)cc1 | 97.4% | 96.7% | 96.3% | 111% | 95.2% | 112% | 108% | 103% | 104% | 95.6%
OCC1OC(n2ccc3c2ncn2ncnc32)C(O)C1O (stereo not given) | 20.6% | 60.7% | 6.1% (active) | 30.2% | 53.3% | 58% | 53.4% | 28.9% | 65.2% | 23.1%
CC(=O)C1C(=O)C(=O)N(c2ccc(Cl)c(Cl)c2)C1=O (stereo not given) | 91.2% | 107% | 101% | 104% | 88.5% | 106% | 98.6% | 107% | 103% | 97%
CCOC(=O)C(CCC#N)(CCC#N)C(=O)OCC | 103% | 96.6% | 104% | 97.8% | 96% | 108% | 126% | 102% | 95.2% | 105%
C1C[S+]2CC[S+]1CC2 | 101% | 95.1% | 96% | 107% | 115% | 100% | 106% | 102% | 108% | 99.3%
Cc1ccc(C2CCCCC2)cc1Br | 91.4% | 100% | 98.4% | 94.3% | 119% | 96.5% | 101% | 104% | 96.4% | 97.7%
COC1CC(OC(=O)c2ccc([N+](=O)[O-])cc2)C(COC(=O)c2ccc([N+](=O)[O-])cc2)O1 (stereo not given) | 85.9% | 101% | 91.2% | 99.7% | 97% | 107% | 126% | 111% | 109% | 108%
CCCC(=O)CC(=O)c1ccccc1 | 107% | 103% | 93.6% | 101% | 112% | -20% (active) | 108% | 99.4% | 106% | 100%
CCOC(=O)c1ccc(C(C)(C)C)cc1 | 95.7% | 104% | 103% | 106% | 109% | 104% | 108% | 107% | 114% | 108%
N#Cc1ccc(OC(=O)Nc2cc(Cl)cc(Cl)c2)cc1 | -30.4% [100 µM] (active) | -13% [100 µM] (active) | 7.55% [100 µM] (active) | 9.02% [100 µM] (active) | 11.4% [100 µM] | -6.95% [100 µM] (active) | 18% [100 µM] | 7.77% [100 µM] (active) | -11.5% [100 µM] (active) | -4.12% [100 µM] (active)
CN(CCCN(C)CCC1CCCCC1)CCC1CCCCC1 | -36.3% (active) | 43.6% | 67.6% | 56.4% | 59.1% | 58.9% | 66.6% | 73.9% | 51.2% | 62%
COC(=O)C1(CC(C)=O)NC(=S)NC(=O)C1C#N (stereo not given) | 99.1% | 114% | 112% | 107% | 117% | 117% | 111% | 122% | 96.1% | 103%
CN(C)c1ccc(O)c2c1CC1CC3C(N(C)C)C(=O)C(C(N)=O)=C(O)C3(O)C(=O)C1=C2O (stereo not given) | 24.1% | 20.6% | 38.3% | 63.4% | 57.8% | 45.2% | 38.4% | 46.6% | 48.9% | 66.7%
C=CCNC(=S)N/C=C(/C(=O)c1ccccc1)c1ccccc1 | 95.4% | 101% | 117% | 97.7% | 110% | 110% | 106% | 112% | 103% | 104%
Clc1ccc(C(SCc2ccccc2)SCc2ccccc2)cc1 | 81% | 83% | 95.5% | 93.3% | 89% | 94.9% | 93.2% | 90.1% | 93.4% | 98.9%
O=C1NC(=O)C(c2ccccc2)O1 (stereo not given) | 93.3% | 99.5% | 102% | 106% | 98.2% | 96.6% | 108% | 117% | 117% | 97.8%
Nc1c(O)c(S(=O)(=O)O)c(O)c2c1C(=O)c1ccccc1C2=O | 13.8% | 11.5% | 27.8% | 42.8% | 26.1% | 22.9% | 19.2% | 8.87% (active) | 59.7% | 17.8%
CC(=O)c1ccc(C)cc1 | 112% | 113% | 108% | 104% | 112% | 121% | 98.1% | 111% | 94.9% | 106%
COC(=O)Cc1cc(COC(C)=O)ccc1C | 75.4% | 110% | 108% | 103% | 114% | 125% | 107% | 109% | 112% | 107%
O=S(=O)(O)C(C(I)I)S(=O)(=O)O | 101% | 114% | 101% | 114% | 107% | 106% | 114% | 105% | 93.7% | 113%
O=c1nc(Nc2cccc(Cl)c2)oc2cc(Cl)oc(=O)c12 | 2.45% (active) | 26.8% | 62.9% | 88% | 89.9% | 98.4% | 12.4% | 51.6% | 62.3% | 89%
FC(F)(F)c1cc(NC2=NCCN=C(Nc3cc(C(F)(F)F)cc(C(F)(F)F)c3)SS2)cc(C(F)(F)F)c1 | 1.94% (active) | 6.78% (active) | 48.6% | 102% | 65.8% | 79.5% | 49.7% | 25.8% | 79.3% | 59.6%
CC(C)(N)CO[C@H]1C[C@H]2CC[C@@]1(C)C2(C)C | 106% | 108% | 102% | 95% | 104% | 112% | 106% | 93.6% | 81.9% | 103%
C=C1C(=O)C2CCN1CC2 | 26.1% | 93.8% | 110% | 99.6% | 101% | 105% | 122% | 85.2% | 101% | 104%
